For 42 sequences, binding signal results are on record in PMC10726135, “HNF4α isoforms regulate the circadian balance between carbohydrate and lipid metabolism in the liver”.

The full ranking holds about 18,000 sequences; the median of “log2 normalized intensity” is about 0.39, and the highest 2% start at about 6.6. For the sample, the highest values were picked, then their nearest neighbours and some sequences at random.

This assay concerns the target T1, HNF4alpha2 (COS-7 nuclear extract) (Homo sapiens, UniProt P41235 1-474).
T1 sequence: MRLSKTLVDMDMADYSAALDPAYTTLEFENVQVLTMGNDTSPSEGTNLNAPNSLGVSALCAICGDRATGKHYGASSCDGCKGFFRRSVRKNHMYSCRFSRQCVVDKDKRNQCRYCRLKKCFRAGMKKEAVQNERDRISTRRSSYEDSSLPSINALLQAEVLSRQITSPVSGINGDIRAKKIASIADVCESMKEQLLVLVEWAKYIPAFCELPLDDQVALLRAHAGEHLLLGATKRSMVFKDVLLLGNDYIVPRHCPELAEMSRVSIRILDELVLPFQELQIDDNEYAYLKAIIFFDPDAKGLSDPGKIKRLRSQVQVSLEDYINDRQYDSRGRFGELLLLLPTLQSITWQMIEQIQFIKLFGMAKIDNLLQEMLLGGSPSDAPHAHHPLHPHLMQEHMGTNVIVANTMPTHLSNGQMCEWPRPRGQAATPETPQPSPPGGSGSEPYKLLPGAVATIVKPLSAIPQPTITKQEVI
Description: protein-binding microarray; COS-7 nuclear extract on double-stranded Agilent 4x180k PBM; binding buffer, salt, pH and temperature not given in the material; high values mean tight binding. As to conditions: chain copies: 2; label: 3' end of strand 1 on the slide; dsDNA, one strand shown. The method in brief:
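A human HNF4α isoform was expressed in COS-7 cells by transient CaPO4 transfection, and nuclear extracts were prepared. These were applied to a custom Agilent SurePrint G3 4x180k array carrying ~44,000 test sequences in quadruplicate as double-stranded ~60-nt oligonucleotides, and an Agilent G2565CA scanner imaged bound HNF4α at 2-µm resolution. The background-corrected, normalized gProcessedSignal from Agilent software was used as the binding signal.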
Turning to “TAGCTTTAGCCGGACTTTGTCCTTTGATTTGCCTAGGGAGATTAGAGTATCGGTCGA”, the binding signal stood at 6.43 log2 normalized intensity. In the case of “TTACTGGACTTGATCCATTCTACCCCTGTGGCCTAGGGAGATTAGAGTATCGGTCGA”, the binding signal came to 2.73 log2 normalized intensity. Next, “AAAGACTTGCTCATTGATGAGTGACCTTTGGCCTAGGGAGATTAGAGTATCGGTCGA”: 6.15 log2 normalized intensity.

Regarding “GACCTTTGAACACCACAAGTTTGAACTGCAGCCTAGGGAGATTAGAGTATCGGTCGA”, the binding signal amounted to 5.05 log2 normalized intensity. With “TGGTGCCCTCTGAGTGTTTGACCTTTCACCGCCTAGGGAGATTAGAGTATCGGTCGA”, the binding signal stood at 7.66 log2 normalized intensity. As for “ATACTTAGGATTTTTGTGCCTCTTTGGTGAGCCTAGGGAGATTAGAGTATCGGTCGA”, the binding signal was 1.13 log2 normalized intensity. Regarding “ATCTCAAATAGCTGGGTCTCACTCTGACCCGCCTAGGGAGATTAGAGTATCGGTCGA”, the binding signal is 3.32 log2 normalized intensity. As for “CTGACCTCTTTTGGATTTTTCCATATCTGTGCCTAGGGAGATTAGAGTATCGGTCGA”, the binding signal is 1.74 log2 normalized intensity. The figure for “GTATTAACATGTAAATATGACCTTTGCTTTGCCTAGGGAGATTAGAGTATCGGTCGA” is 6.44 log2 normalized intensity; for “ATCCCGTGGACTTTGCCTGCCCATCCCGTGGCCTAGGGAGATTAGAGTATCGGTCGA” it is 3.13 log2 normalized intensity. The figure for “GACTCCAGTGATCTTATCGCCTAGTACTCCGCCTAGGGAGATTAGAGTATCGGTCGA” is -0.841 log2 normalized intensity; for “ATACCCATTCACATGACCTTTGTCCGTTCCGCCTAGGGAGATTAGAGTATCGGTCGA” it is 7.01 log2 normalized intensity. The figure for “TCCCACTAGGTGGCGCTGTTGACCTTGAAAGCCTAGGGAGATTAGAGTATCGGTCGA” is 3.09 log2 normalized intensity; for “ATTTATCAAGATGAACTTTGACCCACCTACGCCTAGGGAGATTAGAGTATCGGTCGA” it is 8.26 log2 normalized intensity. With “CTGAGCCTCAGAACCATTTGTGAGGATGGGGCCTAGGGAGATTAGAGTATCGGTCGA”, the binding signal was -0.528 log2 normalized intensity.

As for “GCCAAGCTCTGGGCTAGTCCCTGAGTATTAGCCTAGGGAGATTAGAGTATCGGTCGA”, the binding signal is -0.902 log2 normalized intensity.

On to “TTAGCAGATAAATCTAGGCCTAGGCATTGAGCCTAGGGAGATTAGAGTATCGGTCGA”, for which the binding signal came out at -0.468 log2 normalized intensity. The figure for “CCTGTTTGACCTTCGAACCCTTGCCATTTAGCCTAGGGAGATTAGAGTATCGGTCGA” is 7.04 log2 normalized intensity; for “AAGGCTGCAAGCAAACCTGCCCTTTGCTCCGCCTAGGGAGATTAGAGTATCGGTCGA” it is 5.57 log2 normalized intensity; for “TGGACTTTGCACTAAAAGCCATGAGAAGGTGCCTAGGGAGATTAGAGTATCGGTCGA” it is 4.84 log2 normalized intensity. In the case of “TGGCTGGGCCCTGACCTCAAGTGACCTTTGGCCTAGGGAGATTAGAGTATCGGTCGA”, the binding signal turned out to be 7.17 log2 normalized intensity. The figure for “AATCTGAATTAACTCTTTACACAGTTCTGAGCCTAGGGAGATTAGAGTATCGGTCGA” is -0.00196 log2 normalized intensity; for “GCAGATGGGCAGCACTGTGATTTGTTCAGGGCCTAGGGAGATTAGAGTATCGGTCGA” it is 0.439 log2 normalized intensity. The figure for “CACAGGTAAACATTTGCCTTTAGGGCCCCCGCCTAGGGAGATTAGAGTATCGGTCGA” is 2.56 log2 normalized intensity. The figure for “AATAGTGACCTCTGCTGGCCAGTGGAAAACGCCTAGGGAGATTAGAGTATCGGTCGA” is 1.08 log2 normalized intensity; for “CACTTACAAGTGTACAAAGGTCACTTCTGTGCCTAGGGAGATTAGAGTATCGGTCGA” it is 6.32 log2 normalized intensity; for “ATTGGGATGGAGTAACTTGCTAAGTATAAAGCCTAGGGAGATTAGAGTATCGGTCGA” it is -0.531 log2 normalized intensity.

Consider “AGGGATTCCTGAAGATCGCAGACTTTGGACGCCTAGGGAGATTAGAGTATCGGTCGA”, for which the binding signal was 5.66 log2 normalized intensity. Consider “TGCCCCAGGAATGCCTTTTCTTTCATGTTGGCCTAGGGAGATTAGAGTATCGGTCGA”, for which the binding signal was determined as 1.43 log2 normalized intensity. For the sequence “TTAGCCCAGTGAGACCCATTTTGGACTTTGGCCTAGGGAGATTAGAGTATCGGTCGA”, the binding signal came to 6.34 log2 normalized intensity. Next, “ACTCAGGCATTCTGACCTTTGTCTCCAGGCGCCTAGGGAGATTAGAGTATCGGTCGA”: 5.69 log2 normalized intensity. For “CAATAAGGACTTTGGACCGTCTTGTGGATCGCCTAGGGAGATTAGAGTATCGGTCGA”, the binding signal stood at 5.92 log2 normalized intensity.

With “TCAAAGGTCAGAAAAAGCTGACGCCCCACCGCCTAGGGAGATTAGAGTATCGGTCGA”, the binding signal was 3.28 log2 normalized intensity. The figure for “TGCCTTATCTGGTTCAAAGGTCATTTCTGCGCCTAGGGAGATTAGAGTATCGGTCGA” is 6.58 log2 normalized intensity; for “AACAAAAAGGGCAAAGGTCAGCTCATTCCCGCCTAGGGAGATTAGAGTATCGGTCGA” it is 6.63 log2 normalized intensity. Next, “CTTCTTTGAAAGTTTGGTGGACTTTGGCCGGCCTAGGGAGATTAGAGTATCGGTCGA”: 9.62 log2 normalized intensity; “GATGTTCTACACTGCTTACCCTGCAGTGTGGCCTAGGGAGATTAGAGTATCGGTCGA”: 0.052 log2 normalized intensity.

Consider “AAGCTCTGGAGTCCAAAGGTCAGCAAGCCTGCCTAGGGAGATTAGAGTATCGGTCGA”, for which the binding signal was found to be 7.73 log2 normalized intensity. Take “TTGGCAGATTAGATATATCTGTACTCAAACGCCTAGGGAGATTAGAGTATCGGTCGA”: the binding signal is 1.27 log2 normalized intensity.

On to “GAACTGAAAGAGACCTTTGACATCACCTAAGCCTAGGGAGATTAGAGTATCGGTCGA”, for which the binding signal was found to be 2.04 log2 normalized intensity. Next, “AAAGGCTGTCACACTTGCCCTTTGCCCTCAGCCTAGGGAGATTAGAGTATCGGTCGA”: 8.34 log2 normalized intensity; “GTCTGCTGCCCAGACACACAATATTATGTTGCCTAGGGAGATTAGAGTATCGGTCGA”: -0.79 log2 normalized intensity.
